In the library only some 11% were active in any assay of this set; here they are far more common.
HEK cytotox: cytotoxic compounds in HEK 293 cells | 6.6% of 94,000 active | AID 1345083 | Potency, µM (doses to about 115 µM), for the others: at the highest dose activity change, negative = cytotoxicity, most hits filed as inhibitors | HEK 293 viability, ATP luminescence (CellTiter-Glo), 48-72 h; active means well fitted curve in the direction sought with a large enough effect; inconclusive means small, poorly fitted or top-dose-only effect, or another doubt; inactive means no such curve, though single readings can be large; an effect the other way counts as inactive or inconclusive; further: on the % scale 0 is the no-effect control and ±100 the full control effect; nearly all actives have a fitted effect of over 60% in size
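HEK 293 cells seeded at 250 cells/well were exposed to compound for 48 or 72 hr at 37 degree Celsius. Viability taken as ATP content by CellTiter-Glo luminescence.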
Luciferase inh: Photinus pyralis luciferase inhibition | purified P. pyralis luciferase, luminescence, biochemical | Potency, µM (titrated, usually from 115 µM), usual class: inhibitors | 2.5% of 76,000 active; active means well fitted curve in the direction sought with a large enough effect; inconclusive means small, poorly fitted or top-dose-only effect, or another doubt; inactive means no such curve, though single readings can be large; an effect the other way counts as inactive or inconclusive; further: on the % scale 0 is the no-effect control and ±100 the full control effect; nearly all actives have a fitted effect of over 65% in size
Target sequence (P08659 whole entry, looked up): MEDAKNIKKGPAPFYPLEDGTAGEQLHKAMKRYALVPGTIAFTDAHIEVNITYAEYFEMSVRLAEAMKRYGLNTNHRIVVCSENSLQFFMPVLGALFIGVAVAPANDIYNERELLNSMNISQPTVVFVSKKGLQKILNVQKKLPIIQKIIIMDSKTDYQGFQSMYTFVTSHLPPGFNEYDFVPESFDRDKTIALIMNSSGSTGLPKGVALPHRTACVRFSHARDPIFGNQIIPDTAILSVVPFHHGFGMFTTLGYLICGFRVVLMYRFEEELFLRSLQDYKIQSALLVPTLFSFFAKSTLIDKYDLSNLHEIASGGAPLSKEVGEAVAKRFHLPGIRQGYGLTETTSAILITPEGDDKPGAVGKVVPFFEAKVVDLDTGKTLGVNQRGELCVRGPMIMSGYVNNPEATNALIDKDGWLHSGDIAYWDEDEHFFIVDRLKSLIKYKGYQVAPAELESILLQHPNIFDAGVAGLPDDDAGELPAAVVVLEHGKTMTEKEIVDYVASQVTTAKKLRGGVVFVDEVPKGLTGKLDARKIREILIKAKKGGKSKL
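Inhibitors were tested against purified firefly luciferase in a biochemical, low-substrate format (both substrates at 10uM) and luminescence measured with a CCD imager.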
NIH3T3 tox: cytotoxic compounds in NIH 3T3 cells; NIH 3T3 viability, CellTiter-Glo ATP luminescence, 48-72 h; Potency, µM (doses to about 96.7 µM), for inactives: at the top dose activity change, negative = cytotoxicity, usual class: inhibitors; 4.3% of 94,000 active; AID 1345082; active means well fitted curve in the direction sought with a large enough effect; inconclusive means small, poorly fitted or top-dose-only effect, or another doubt; inactive means no such curve, though single readings can be large; an effect the other way counts as inactive or inconclusive; further: on the % scale 0 is the no-effect control and ±100 the full control effect; nearly all actives have a fitted effect of over 55% in size
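NIH 3T3 cells at 400 cells/well received 23 nL of compound by pintool and were incubated 48 or 72 h at 37 °C. Viability was read as ATP-coupled CellTiter-Glo luminescence.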
hNpr1 antagonist: human Npr1 receptor antagonism; P16066; HEK293 hNpr1 GloSensor cGMP, ANP-stimulated luminescence; Potency, µM (series often up to 46.3 µM), inactives show at the highest dose activity change, negative = inhibition, usual class: inhibitors; 1.6% of 76,000 active; further: on the % scale 0 is the no-effect control and ±100 the full control effect; nearly all actives have a fitted effect of over 60% in size
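HEK293 cells stably expressing human Npr1 and cGMP GloSensor pGS-40F, loaded 2 h with 2% GloSensor reagent, given compound 30 min at room temperature. Luminescence read before and 20 min after 0.1 nM hNppA.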
Npr1 antag conf: hNpr1 antagonism, confirmation assay; shares compounds with hNpr1 antagonist; HEK293 hNpr1 cGMP GloSensor luminescence, ANP-stimulated; Potency, µM (top dose mostly 57.6 µM), without a hit: at the top dose activity change, negative = inhibition, actives largely listed as inhibitors; 76% of 1,400 active; AID 1347044; further: nearly all actives have a fitted effect of over 70% in size
NPR2 antag: selectivity test of Npr1 antagonists against human Npr2. shares compounds with hNpr1 antagonist. HEK293 hNpr2 GloSensor cGMP luminescence, CNP-stimulated. Potency, µM (top dose mostly 57.6 µM), without a hit: at the top dose activity change, negative = inhibition, hits mostly inhibitors. 67% of 1,400 active; further: nearly all actives have a fitted effect of over 70% in size
FLuc counter: inhibits firefly luciferase, false Npr1 antagonist flag; shares compounds with hNpr1 antagonist; purified FLuc enzyme, luminescence, Km substrate; Potency, µM (doses to about 57.6 µM), for the others: at the highest dose activity change, negative = inhibition, most hits filed as inhibitors; 0.7% of 1,400 active; AID 1347047; active means well fitted curve in the direction sought with a large enough effect; inconclusive means small, poorly fitted or top-dose-only effect, or another doubt; inactive means no such curve, though single readings can be large; an effect the other way counts as inactive or inconclusive; further: 0% is about no effect
GloSensor ctrl: control cell line activity, Npr1 antagonist counter-screen. shares compounds with hNpr1 antagonist. HEK293 GloSensor cGMP, SNP-stimulated, luminescence. Potency, µM (doses to about 57.6 µM), for inactives: top-dose activity change, negative = inhibition, actives largely listed as inhibitors. 69% of 1,400 active. AID 1347051; further: on the % scale 0 is the no-effect control and ±100 the full control effect; nearly all actives have a fitted effect of over 70% in size
An asterisk follows results filed as active; i = inactive; u = inconclusive; x = not tested or not shown; [ ] = another dose, or the depositor's remark. Unless noted, the call rests on the fitted dose curve. Potency means the concentration at half of the fitted maximal effect.

SMILES	HEK cytotox	Luciferase inh	NIH3T3 tox	hNpr1 antagonist	Npr1 antag conf	NPR2 antag	FLuc counter	GloSensor ctrl
O=C(Cc1ccccc1Cl)N1CCC(Cc2nc(-c3ccc(F)cc3)no2)CC1	u	i	u	16µM*	12µM*	15µM*	4%	11µM*
Cc1noc(C)c1-c1cc2c(c(-c3ccc(F)c(Cl)c3)c1)C(=O)N(C)C2	u	i	u	8.9µM*	16µM*	8.9µM*	-1%[86.2 µM]	7.9µM*
COc1cccc(CN2CCCC(C(=O)NCc3ccccc3)CCNC(=O)CC2)c1 (stereo not drawn)	i	i	-1%	0%	x	x	x	x
O=C(c1cc(F)ccc1F)N1CCC(Cc2nc(-c3ccc(F)cc3)no2)CC1	u	i	u	3.2µM*	3.1µM*	4.8µM*	4%	3.1µM*
CC1=C[C@@H](CN2CCC(C(N)=O)CC2)[C@H](C(C)C)C[C@H]1Cc1nnc(-c2cncn2C)o1	-16%	i	-15%	1%	x	x	x	x
CCCNC(=O)c1cc(-c2ccc(F)cc2)cn1C	-24%	i	-32%	u	-27%	-7%	-1%	-26%
N#Cc1cccnc1N1CCC(CO)(Cc2ccccc2C(F)(F)F)CC1	u	i	u	u	22µM*	17µM*	-2%	-18%
Cc1nc(C2CC(O)C2)cc(N2CCN(c3nc4ccccc4s3)CC2)n1 (stereo not drawn)	u	i	u	7.1µM*	9.7µM*	11µM*	1%	8.6µM*
COCCn1c(=O)c2c(n1Cc1ccccc1)CN(Cc1cccc(C)n1)CC2	-10%[172 µM]	i	u	-3%[70.6 µM]	x	x	x	x
Cc1ccc(OCc2nc(C3CN(C(=O)C4(c5ccccc5)CC4)C3)no2)cc1	u	i	u	1%	x	x	x	x
CCCn1cc(C(=O)NC(C)c2cnn(-c3cccc(F)c3)c2C)c(C)n1 (stereo not drawn)	u	i	-31%	2.8µM*	4.3µM*	6.1µM*	4%	3.1µM*
c1ccc2ncc(CNC[C@H]3COCc4nc5ccccc5n43)cc2c1	u	i	u	20µM*	31µM*	31µM*	1%[86.2 µM]	28µM*
CN1C(=O)c2cccn2CC1CNC(=O)NC1CCCC1 (stereo not drawn)	1%	i	i	2%	x	x	x	x
O=C(Cc1cccs1)N1CCOc2ccc(CN3CCc4ccccc4C3)cc2C1	u	i	u	-23%	x	x	x	x
COC[C@H]1CCCN1C(=O)[C@@H](C)C1CC[C@@]2(C)CC[C@H](NC(=O)CC(C)(C)C)[C@@H](C)[C@@H]2[C@H]1O (stereo partly drawn)	-11%	i	-6%	1%	x	x	x	x
CCN1CCCC1CNC(=O)CC[C@H]1NC(=O)c2ccccc2NC1=O (stereo partly drawn)	21%	i	1%	-1%	x	x	x	x
COc1cc(F)ccc1-c1cc2c(ccn2C)c(C(=O)NCCc2cnc[nH]2)n1	u	i	u	2%[70.6 µM]	x	x	x	x
COc1ccc(CNC(=O)N2CCCC(Cc3noc(-c4ccccn4)n3)C2)cc1 (stereo not drawn)	u	i	-21%	9%	x	x	x	x

Compound activity as filed in PubChem.
